In the library only some 1.8% were active in any assay of this set; here they are far more common.
GLP1R inv ag = qHTS of GLP-1 Receptor Inverse Agonists (Inhibition Mode); Glucagon-like peptide 1 receptor (Homo sapiens), P43220; HEK293 GLP-1R CRE-luciferase, luminescence, 24 h; GLP-1R form is constitutively active; Potency, µM (series often up to 38.3 µM), for inactives: top-dose activity change, negative = inhibition, actives largely listed as inhibitors; 410,000 compounds, 1.6% hits; AID 624417, 2012; note: % is set by controls: 0 for no effect and ±100 for the full control effect; nearly all actives have a fitted effect of over 55% in size
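Constitutively active GLP-1R drives a cAMP-responsive luciferase in stably transfected HEK293 cells; test compounds are added after overnight (12 h) attachment and left 24 hr, and signal loss in luminescence marks inhibition.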
Tb PFK block = qHTS Assay to Find Inhibitors of T. brucei phosphofructokinase; T. brucei PFK, ADP-Glo luminescence; AID 485367, 2010; ATP-dependent 6-phosphofructokinase (Trypanosoma brucei brucei), O15648; Potency, µM (highest dose often 57.5 µM), without a hit: at the highest dose activity, negative = inhibition, hits mostly inhibitors; 330,000 compounds, 0.17% hits;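 note: 0% = uninhibited 1x PFK enzyme wells and -100% = no-enzyme wells; nearly all actives have a fitted effect of over 60% in size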
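ADP-Glo luminescence quantified ADP after 45 min at room temperature, with 1.25 nM T. brucei PFK, 0.1 mM ATP and 0.5 mM fructose-6-phosphate in pH 8.0 TEA buffer. qHTS titrations up to 57 µM; curves classified by quality.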
GLP1R ag = qHTS of GLP-1 Receptor Agonists; Glucagon-like peptide 1 receptor (Homo sapiens), P43220; HEK293 GLP-1R CRE-luciferase, luminescence, 4-6 h; cells express a hypersensitive GLP-1R form; Potency, µM (top dose mostly 45.6 µM), without a hit: top-dose activation, actives largely listed as activators; 380,000 compounds, 0.007% hits; AID 624172, 2012; note: % of control where 0% means no effect
PGK inhibitor = qHTS Assay to Find Inhibitors of Phosphoglycerate Kinase | Phosphoglycerate kinase, glycosomal (Trypanosoma brucei brucei), P07378 | PGK/GAPDH coupled, Kinase-Glo luminescence, 60 min | Potency, µM (doses to about 57.5 µM), for the others: at the top dose activity change, negative = inhibition, actives largely listed as inhibitors | 380,000 compounds, 0.043% hits; note: % is set by controls: 0 for no effect and ±100 for the full control effect; nearly all actives have a fitted effect of over 60% in size
Target sequence (P07378 whole entry, looked up): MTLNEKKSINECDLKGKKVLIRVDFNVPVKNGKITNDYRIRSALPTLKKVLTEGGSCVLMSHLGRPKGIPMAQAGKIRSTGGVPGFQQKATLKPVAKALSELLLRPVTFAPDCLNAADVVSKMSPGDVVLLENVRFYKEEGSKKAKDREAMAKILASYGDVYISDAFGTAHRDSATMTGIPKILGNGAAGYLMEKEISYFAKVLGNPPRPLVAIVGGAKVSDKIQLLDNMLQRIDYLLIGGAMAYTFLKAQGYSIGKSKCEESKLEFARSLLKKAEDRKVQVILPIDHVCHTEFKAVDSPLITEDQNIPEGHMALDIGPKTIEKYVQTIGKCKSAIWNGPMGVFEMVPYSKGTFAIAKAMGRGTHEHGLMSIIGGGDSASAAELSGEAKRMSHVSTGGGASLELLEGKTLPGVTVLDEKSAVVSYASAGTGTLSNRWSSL
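Luminescent ATP detection (Kinase-Glo Plus) follows a 60-minute room-temperature incubation, with wells lacking PGK as controls. Buffer: 100 mM TEA (pH 7.6), 5 mM MgCl2, 0.01% Tween-20. Coupling enzyme GAPDH (100 nM final) supplies unstable 1,3-BPG in-well.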
Pin1 inh = qHTS Assay to Find Inhibitors of Pin1 | Pin1 FP peptide displacement, HiFluor488, 10 min | Potency, µM (doses to about 115 µM), for inactives: at the highest dose activity, negative = inhibition, most hits filed as inhibitors | 390,000 compounds, 0.009% hits; active = well fitted inhibition curve with a large enough effect in the polarisation, with a control signal flat, not every such curve was filed as active; inconclusive = small, poorly fitted or top-dose-only effect, or effect the other way, or a change in a side signal; inactive = no such curve, though single readings can be large or run the other way; the % refers to the polarisation; note: % is set by controls: 0 for no effect and ±100 for the full control effect
Target sequence (Q13526 whole entry, looked up): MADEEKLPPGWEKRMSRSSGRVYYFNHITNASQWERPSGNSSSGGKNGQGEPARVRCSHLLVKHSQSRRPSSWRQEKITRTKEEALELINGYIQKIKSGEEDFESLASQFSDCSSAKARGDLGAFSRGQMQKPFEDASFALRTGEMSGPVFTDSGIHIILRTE
HEK293 tox = qHTS of GLP-1 Receptor Inverse Agonists: Cytotox Screen; HEK293 cAMP-luciferase reporter cells, luminescence, 24 h; Potency, µM (top dose mostly 38.3 µM), inactives show top-dose activity change, negative = inhibition, usual class: inhibitors; 410,000 compounds, 0.13% hits; AID 624418, 2012;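 note: loss of luciferase light is scored as toxicity; % is set by controls: 0 for no effect and ±100 for the full control effect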
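Step one: seed cells (200 cells/uL, DMEM with 10% Nu serum, 1% pen-strep). Step two: 12-hour incubation at 37 deg C. Step three: pin 23 nL compound, incubate 24 hr. Step four: add luciferase reagent, read luminescence 12 min later.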
The depositor's hits bear a star; i = inactive; ? = inconclusive; / = not tested or not shown; [ ] = another dose, or the depositor's remark. Unless noted, calls come from the whole dose curve; as a rule, active = well fitted curve in the direction sought with a large enough effect; inconclusive = small, poorly fitted or top-dose-only effect, or another doubt; inactive = no such curve, though single readings can be large; an effect the other way counts as inactive or inconclusive. Potency is the fitted concentration of half-maximal effect.

SMILES	GLP1R inv ag	Tb PFK block	GLP1R ag	PGK inhibitor	Pin1 inh	HEK293 tox
CCCn1c(COc2ccccc2OC)nc2ccccc21	10µM*	3%	-11%	-6%	-3%	-14%
O=C1CSC(=Nc2ccc(Cl)cc2)N1Cc1ccco1	8.9µM*	-6%	14%	-9%	4%	17%
O=C(OCc1ccccc1)N1CCC2CC1c1cc(-c3ccc(F)cc3)ccc12 (stereo not given)	?	/	16%	i	1%	18%
O=C(NCCCCCCNC(=O)OCc1ccccc1)OCc1ccccc1	17%	/	-1%	2%	-1%	0%
O=C(NCc1nc(-c2ccc(C(F)(F)F)cc2)no1)c1cccs1	10µM*	0%	-1%	-1%	-1%	-20%
COc1ccc(N2CCN(CC(O)COC(c3ccc(F)cc3)c3ccc(F)cc3)CC2)cc1 (stereo not given)	?	-4%	-1%	/	-8%	-25%
Cc1sc2nc(C3CC3)nc(N3CCN(C(=O)c4ccc(Cl)cc4)CC3)c2c1C	8.9µM*	1%	5%	-2%	44%	3%
CCc1ccccc1N1C(=O)N(CC(=O)c2ccc(OC)cc2)c2ccccc2S1(=O)=O	-16%	/	-5%	0%	11%	-5%
COc1ccc(-c2cn3cccnc3n2)cc1NC(=O)c1cc(C)cc(C)c1	14%	/	/	/	11%	-8%
COc1cc(NC(=O)Nc2ccccc2OC)c(OC)cc1NC(=O)CN1CCCCC1	?	0%	-1%	0%	3%	-29%
O=c1c2ccccc2nc(SCc2ccccc2)n1Cc1ccco1	11µM*	3%	9%	i	27%	18%
O=C(COc1ccccc1)NCC(c1cccs1)S(=O)(=O)c1ccc(Cl)cc1 (stereo not given)	-23%	/	/	?	?	-7%
CCOc1ccccc1NC(=O)CSc1nc2c(oc3ccccc32)c(=O)n1-c1ccc(F)cc1	7%	/	/	-2%	22%	1%
CCCOc1ccc(NC(=O)CC2C(=O)N(CC)C(=S)N2Cc2cccs2)cc1 (stereo not given)	10µM*	1%	0%	-9%	5%	-28%
CC(C)(C)NC(=O)C(c1ccc(C(F)(F)F)cc1)n1c(=O)c(-c2cc3ccccc3[nH]2)nc2ccccc21 (stereo not given)	2.8µM*	/	/	/	/	i
O=C(NNC(=O)c1cc(-c2cccnc2)nc2ccccc12)Nc1ccc(Cl)cc1	9%[0.307 µM]	-2%	-22%	-5%	7%	-1%[0.307 µM]
C=CC[C@H]1CC(C)=C[C@H](CC=C)N1C(=O)c1cc(COc2ccccc2SC)on1	8.9µM*	-16%	13%	-1%	?	14%
CCN1CCN(c2cc(C)c3cc(NC(=S)N4CCN(c5ccccc5)CC4)ccc3n2)CC1	1.3µM*	-4%	8%	-2%	3%	20%
Cc1ccc(C(=O)C(C(=O)/C=C/c2ccccc2)=C2SCCCS2)cc1	2µM*	-3%	-5%	-4%	1%	?
Cc1ccc(C)c(OCCC(=O)Nc2cc(S(=O)(=O)N3CCCCC3)ccc2C)c1	11µM*	0%	14%	i	0%	3%
CCN(CC)c1ccc(N=Nc2ccc(S(=O)(=O)N(C)C)cc2)c(S(=O)(=O)NCC[n+]2ccccc2)c1	/	/	-1%	/	/	/
CS(=O)(=O)c1ccc(C(=O)OCC(=O)NCC2CCCO2)cc1[N+](=O)[O-] (stereo not given)	/	/	/	/	11%	/
COc1ccc(-c2nc3sc(CCNC(=O)c4ccc(Br)o4)c(C)n3n2)cc1	?	/	-2%	-10%	15%	-32%
N#CN=c1snc(-c2ccccc2Cl)n1-c1ccccc1Cl	/	/	/	/	11%	/
O=C(CCN1C(=O)/C(=C/c2ccc(Cl)cc2)SC1=S)Nc1cccc(C(=O)O)c1	12%	7%	-1%	?	/	?
SMILES	GLP1R inv ag	Tb PFK block	GLP1R ag	PGK inhibitor	Pin1 inh	HEK293 tox
COc1ccccc1NC(=O)C1=C(C)Nc2nc(SCc3ccccc3)nn2C1c1cccc(O)c1 (stereo not given)	?	/	-4%	i	17%	-16%
CCOC(=O)C1=C(c2ccccc2)Nc2ncnn2C1c1ccc(C(=O)O)cc1 (stereo not given)	13%	-2%	-1%	-8%	-1%	1%
COc1ccc2c(c1)c1c(c(=O)n(-c3ccc(OC)c(OC)c3)c(=O)n1Cc1ccccc1F)n2C	12%	/	-1%	i	-5%	2%
O=C(OCc1ccccc1)N(CCCCN(CCCNCc1ccccc1)C(=O)OCc1ccccc1)CCCNCc1ccccc1	2.8µM*	/	-5%	i	7%	?
O=C(c1ccccc1F)N(Cc1nc2ccccc2c(=O)[nH]1)C1CCCC1	10µM*	4%	-3%	i	8%	?
Cc1ccc(S(=O)(=O)N(CC(=O)N2CCc3ccccc3C2)c2ccc(C)c(C)c2)cc1	11µM*	/	/	-2%	-8%	-9%
Cc1cc(C(=O)Nc2cccc(C(=O)O)c2)oc1C	1.3µM*	-10%	-32%	-15%	-3%	-1%
CCOC(=O)C1=C(NC(=S)NC(=O)c2ccccc2)c2ccccc2CC1C(C)C (stereo not given)	3.2µM*	6%	5%	-9%	6%	?
NC(Cc1ccccc1)c1csc(Nc2ccc(C(=O)c3ccccc3)cc2)n1 (stereo not given)	10µM*	/	-3%	/	/	?
Cc1[nH]c2ccccc2c1/C=N/NC(=S)NC(C)C	?	-4%	15%	15%	40%	?
O=C(Nc1nccs1)c1cc(-c2ccccc2)nc2ccccc12	5µM*	-5%	2%	-11%	0%	-4%
CCn1c(C(=O)N2CCCC(C(=O)N3CCN(c4ccccc4)CC3)C2)cc2sccc21 (stereo not given)	-2%	/	/	-13%	3%	52%
COc1ccc(OCC(O)CN(C2CCCCC2)C2CCCCC2)cc1 (stereo not given)	?	1%	9%	-2%	-1%	-18%
COc1ccc(S(=O)(=O)N2CCN(C(=O)C3COc4ccccc4O3)CC2)cc1 (stereo not given)	-14%	27µM*	3%	?	?	0%
CN(CC(=O)Nc1cccc(F)c1)CC(=O)Nc1cccc(S(=O)(=O)N2CCCCC2)c1	7.9µM*	-2%	-1%	10%	1%	-24%
COCCNC(=S)N(CCc1c(C)[nH]c2ccc(F)cc12)Cc1cccs1	?	4%	-1%	-5%	1%	-25%
CN(C)CCCN(C(=O)c1ccco1)c1nc2ccc(Br)cc2s1	3.2µM*	-5%	8%	-6%	-3%	?
Cc1ccc(Cl)cc1N1CCN(C(=O)CSc2cc(=O)n(C)c3ccccc23)CC1	10µM*	/	/	0%	13%	-18%

Screening results from PubChem BioAssay.
